Screening results: PubChem BioAssay, National Center for Advancing Translational Sciences (NCATS)
Shown are actives, neighbours in structure and some others; about 3.7% of the full set was active somewhere.
Tau fibril ThT = qHTS for Inhibitors of Tau Fibril Formation, Thioflavin T Binding; recombinant tau K18 P301L, heparin-induced fibrillization, ThT fluorescence; Potency, µM (highest dose often 57.4 µM), inactives show top-dose activity, negative = inhibition, hits mostly inhibitors; 2.1% of 270,000 active; AID 1460, 2008; also: % is scaled to controls: 0 for no effect and ±100 for the full control effect; nearly all actives have a fitted effect of over 55% in size
Target sequence (P10636 561-689 P618L limits assumed): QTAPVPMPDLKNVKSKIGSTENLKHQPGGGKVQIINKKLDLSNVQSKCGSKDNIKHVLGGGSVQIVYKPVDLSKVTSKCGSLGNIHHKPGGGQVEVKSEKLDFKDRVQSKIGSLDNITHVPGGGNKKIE
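Recombinant human tau K18 fragment […] carrying P301L, 15 uM unlabeled plus 0.24 uM Alexa 594-labeled, was fibrillized with 20 uM heparin in 100 mM sodium acetate pH 7 for 6 hr at 37 C; 30 uM ThT fluorescence read after 1 hr.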
HttQ103 aggreg = qHTS Multiplex Assay to Identify Dual Action Probes in a Cell Model of Huntington: Aggregate Formation (GFP); PC12 HttQ103-GFP aggregates, Acumen cytometry, 40 h; Potency, µM (highest dose often 46.1 µM), for inactives: top-dose activity change, negative = inhibition, actives largely listed as inhibitors; 1.1% of 220,000 active; AID 1688, 2009; also: % is scaled to controls: 0 for no effect and ±100 for the full control effect; nearly all actives have a fitted effect of over 60% in size
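Steps: seed 1500 PC12 HTTQ103-GFP cells/well; add tebufenozide, 100 nM final; add compound titration; add ATPLite reagent; quantify GFP aggregates by laser scanning cytometry.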
Tau fluor counter = Counterscreen qHTS for Inhibitors of Tau Fibril Formation, Fluorescence Polarization; 0.93% of 280,000 active; Potency, µM (top dose mostly 57.7 µM), inactives show at the top dose activity change, negative = decrease; tau K18 P301L Alexa594 fluorescence, heparin fibrillization; also: % is scaled to controls: 0 for no effect and ±100 for the full control effect; nearly all actives have a fitted effect of over 55% in size
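Human tau K18 P301L (15 uM unlabeled, 0.24 uM Alexa 594-labeled) in 100 mM sodium acetate pH 7 with 20 uM heparin, 6 hr at 37 C. ThT 30 uM added, 1 hr ambient; Alexa 594 FP and total fluorescence read at 555/632 nm.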
Tau FP inhib = qHTS for Inhibitors of Tau Fibril Formation, Fluorescence Polarization. K18 P301L tau heparin fibrillization, Alexa594 FP, 6 h. Potency, µM (titrated, usually from 57.7 µM), inactives show at the top dose activity, negative = inhibition, usual class: inhibitors. 0.39% of 280,000 active. AID 1468, 2008. Microtubule-associated protein tau (Homo sapiens), P10636; also: % is scaled to controls: 0 for no effect and ±100 for the full control effect; nearly all actives have a fitted effect of over 55% in size
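Compound effects on tau fibrillization are measured by Alexa 594 fluorescence polarization (ex 555, em 632 nm). K18 P301L tau is used at 15 uM with 0.24 uM labeled tracer, and 20 uM heparin induces aggregation over 6 hr at 37 C.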
HTT cytoprotect = qHTS Multiplex Assay to Identify Dual Action Probes in a Cell Model of Huntington: Cytoprotection (ATP). PC12 HTT-Q103 induced, cytoprotection, ATP luminescence, 40 h. Potency, µM (highest dose often 56.4 µM), without a hit: cytoprotection (ATP increase), usual class: activators. 0.14% of 230,000 active. AID 1471, 2008; also: % of control where 0% means no effect; nearly all actives have a fitted effect of over 45% in size
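Compounds added alongside 100 nM tebufenozide, which induces toxic Q103 huntingtin exon 1-GFP in stable PC12 cells; surviving cells quantified by luminescent ATP measurement. Medium: phenol red-free DMEM, 5% equine and 5% calf serum.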
* marks the source's active call; other numbers are inactive results; ? = inconclusive; nt = no result given; [ ] = another dose, or the depositor's remark. Calls follow the shape of the dose curve; as a rule, active = well fitted curve in the direction sought with a large enough effect; inconclusive = small, poorly fitted or top-dose-only effect, or another doubt; inactive = no such curve, though single readings can be large; an effect the other way counts as inactive or inconclusive. Potency is read from the fitted curve at half-maximal effect.

SMILES	Tau fibril ThT	HttQ103 aggreg	Tau fluor counter	Tau FP inhib	HTT cytoprotect
CCOC(=O)c1c(-c2cccs2)csc1NC(C)=O	-22.7%	-14.5%	-12.9%	-1.4%	3.5%[1.9 µM]
COC(=O)c1ccc(NC(=O)N2CCC(CN3CCc4ccccc4C3)CC2)cc1	-7.1%	nt	-5.3%	-5.6%	nt
COC(=O)c1cccc(NC(=O)c2ccc(S(=O)(=O)N3CCN(C)CC3)cc2)c1	-1.0%	-1.0%	-1.0%	-0.6%	-1.9%
CC(C)CO/N=C1/[C@H]2O[C@@H]2[C@@H](O)[C@H]2[C@H]1CCn1c(=O)n(C)c(=O)n12	-11.1%[11.5 µM]	nt	-12.8%[11.6 µM]	1.2%[11.6 µM]	-6.3%[10 µM]
CCc1ccccc1NC(=O)CSc1nc2ncccc2o1	-5.8%	nt	-8.2%	3.3%	nt
COc1cccc(Nc2nc(-c3sc(NC(=O)c4ccccc4)nc3C)cs2)c1	17.8µM*	?	31.6µM*[quencher]	7.8%	-64.6%
OCc1cc2c(cn1)[nH]c1ccccc12	-13.7%	nt	-26.5%	-1.7%	-11.9%
Cc1cc2c([nH]c3ccccc32)c2c1OC(C)(C)C=C2	?	18.1%[9.22 µM]	14.1µM*[quencher]	9.7%	7.4%[10 µM]
COc1ccc(C(C)C)cc1S(=O)(=O)NCCc1c(C)[nH]c2ccc(C)cc12	?	nt	10µM*[quencher]	?	nt
Cc1ccc(-n2c(SCC(=O)N3CCCc4ccccc43)nnc2-c2cccnc2)c(C)c1	-4.7%	5.6%	0.2%	-6.1%	6.6%[10 µM]
Cc1cc(C)c(C(=O)COc2cccnc2[N+](=O)[O-])cc1C	14.1µM*	?	?	?	-96.9%
COc1ccccc1NC(=O)Cn1c(=O)n(Cc2ccco2)c(=O)c2oc3ccccc3c21	18.1%	nt	4.4%	?	nt
CC(C(=O)N1CCCCC1)N1C(=O)c2ccccc2C1=O (stereo unspecified)	-5.3%	31.6µM*	-0.3%	2.3%	3.5%
Cc1ccccc1-c1nccc(NCCN2CCOCC2)n1	nt	nt	nt	nt	5.7%
CC(C)Cn1c(/C=N/Nc2nc3ccccc3[nH]2)nc2ccccc21	?	6.31µM*	28.2µM*[quencher]	13.0%	-39.8%[10 µM]
CC1(C)OC(=O)C(=Cc2ccc[nH]2)C(=O)O1	-8.0%	-0.9%[9.22 µM]	-9.4%	-5.4%	0.1%[10 µM]
CC(C)OC(=O)[C@H]1O[C@H](CCCCOCc2ccccc2)[C@@H](C)[C@H]2O[C@H]21	-14.1%	nt	-17.8%	0.2%	-35.3%
CN=c1scc(-c2ccc(F)cc2)n1/N=C/c1ccc(O)c(O)c1	10µM*	-17.5%	17.8µM*[quencher]	-0.5%	-112.4%
O=C(c1cc(COc2c(F)cccc2F)on1)N1CCC(c2ccccc2F)C1 (stereo unspecified)	?	-24.7%[9.22 µM]	-19.2%	6.6%	-5.6%[10 µM]
CCCC(C)C(=O)Nc1nc(C)c(-c2csc(Nc3cc(OC)ccc3OC)n2)s1 (stereo unspecified)	?	?	8.91µM*[quencher]	?	-76.0%
CCCCc1nc2c(c3c1C[C@H](C)OC3)CN(C(=O)NCCCC(=O)OCC)CC2	-11.0%[11.5 µM]	nt	-12.4%[11.6 µM]	-5.0%[11.6 µM]	0.6%[10 µM]
O=C(NCCc1ccc(Cl)cc1)c1ccc2c(c1)N(Cc1cccc(Cl)c1)C(=O)c1ccccc1S2(=O)=O	2.2%	nt	-13.2%	?	nt
O=S(=O)(C/C(=C/CO)S(=O)(=O)c1ccccc1)c1ccccc1	3.55µM*	?	-14.0%	?	16.2%[0.074 µM]
Cc1ccc(CNC(=O)C2CCN(S(=O)(=O)c3cc(-c4noc(C)n4)ccc3C)CC2)cc1	4.6%	nt	-12.1%	-4.9%	nt
O=C(CN1CCCCCC1)NCc1ccccc1	2.3%	6.6%	2.3%	4.4%	6.9%[10 µM]
SMILES	Tau fibril ThT	HttQ103 aggreg	Tau fluor counter	Tau FP inhib	HTT cytoprotect
CCCn1c(CNc2ccccc2O)nc2ccccc21	28.2µM*	?	?	?	-10.5%
CCOC(=O)c1sc(N(Cc2ccccc2)C(=O)COC(=O)c2ccc(O)cc2)nc1C	-3.0%	-1.9%	?	14.1µM*	nt
CCOC(=O)C1=C(C)N(c2ccc(C)c(C)c2)C(=O)/C1=C\c1ccco1	28.2µM*	24.7%	-25.6%	?	-22.8%
Cc1c(-c2ccccc2)oc2cc(O)ccc2c1=O	-0.6%	nt	-7.3%	-12.3%	-4.4%[1.9 µM]
COc1cccc(NC(=S)Nc2cccnc2)c1	-8.3%	14.3%	-7.2%	-8.4%	-2.6%[10 µM]
O=C(O)c1ccccc1Nc1cccc(OCc2ccc3ccccc3n2)c1	14.1µM*	nt	8.91µM*[quencher]	-2.1%	?
COc1cccc(NC(=S)Nc2ccc(O)cc2)c1	17.8µM*	3.1%[9.22 µM]	?	?	18.9%[10 µM]
CC1=C(C(=O)Nc2ccccc2)C(c2ccccc2C)n2nc(SCC(=O)c3ccc(C)cc3)nc2N1 (stereo unspecified)	?	nt	22.3%	7.8%	nt
COc1ccc(NS(=O)(=O)c2ccc3[nH]c4c(c3c2)CCCC4)cc1Cl	-12.7%	nt	8.91µM*[quencher]	-12.7%	nt
Cc1ccc2[nH]c3c(N4CCN(Cc5ccccc5)CC4)ncnc3c2c1	?	?	?	?	-101.9%
O=c1[nH]c(=O)n(Cc2ccco2)c2c1C(C(F)(F)F)(C(F)(F)F)N=C(c1ccc(F)cc1)N2	6.0%	1.26µM*	-1.3%	3.3%	-87.5%[10 µM]
CCN(CC)S(=O)(=O)c1ccc(NC(=O)NCc2noc3ccc(C)cc23)cc1	8.2%	nt	12.6µM*[quencher]	14.1µM*	nt
CC(=O)C1=C(c2ccc(Br)cc2)C(=O)c2ccccc2C1=O	8.91µM*	5.01µM*	?	?	-82.1%[10 µM]
Cc1cc(N2CCOCC2)ccc1/C=C1/SC(=O)NC1=O	10µM*	4.7%	-27.0%	-8.7%	-124.9%
COC/C=C/C1=CC2=CC(=O)C(C)(OC(=O)c3cnc4ccccc4n3)C(=O)C2=CN1CCN1CCOCC1 (stereo unspecified)	15.8µM*	12.6%[9.22 µM]	?	?	-7.6%[10 µM]
COc1ccccc1/C=C/C(=O)N1CCCC1	13.4%	5.3%	7.9%	0.5%	25.9%[0.074 µM]
COc1ccc(-c2oc(NC(=O)CSc3ncn[nH]3)c(C#N)c2-c2ccc(OC)cc2)cc1	?	-18.5%	14.1µM*[quencher]	0.4%	-34.3%
